Results filed as inconclusive are left out. The source made the active and inactive calls. Unless noted, calls come from the whole dose curve.
Assays:
[1] = qHTS assay to identify small molecule antagonists of the sonic hedgehog signaling (Shh) pathway (AID 1259369); note: nearly all actives have a fitted effect of over 45% in size; note: potency is the fitted concentration of half-maximal effect
Summary of the method: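 Stable Gli1-Luc reporter NIH/3T3 clone; quantitative HTS in stimulated mode with conditioned medium. Luminescence measured after 24hr compound treatment at 37 C.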

[2] = target: Estrogen receptor beta (Homo sapiens) (UniProt Q92731); experiment: qHTS assay to identify small molecule agonists of the estrogen receptor beta (ER-beta) signaling pathway (AID 1259377; active = well fitted activation curve with a large enough effect in the signal ratio in the repeat runs, not every such curve was filed as active; the % refers to the signal ratio)
Sequence of Estrogen receptor beta (Homo sapiens) (Q92731 whole entry, looked up): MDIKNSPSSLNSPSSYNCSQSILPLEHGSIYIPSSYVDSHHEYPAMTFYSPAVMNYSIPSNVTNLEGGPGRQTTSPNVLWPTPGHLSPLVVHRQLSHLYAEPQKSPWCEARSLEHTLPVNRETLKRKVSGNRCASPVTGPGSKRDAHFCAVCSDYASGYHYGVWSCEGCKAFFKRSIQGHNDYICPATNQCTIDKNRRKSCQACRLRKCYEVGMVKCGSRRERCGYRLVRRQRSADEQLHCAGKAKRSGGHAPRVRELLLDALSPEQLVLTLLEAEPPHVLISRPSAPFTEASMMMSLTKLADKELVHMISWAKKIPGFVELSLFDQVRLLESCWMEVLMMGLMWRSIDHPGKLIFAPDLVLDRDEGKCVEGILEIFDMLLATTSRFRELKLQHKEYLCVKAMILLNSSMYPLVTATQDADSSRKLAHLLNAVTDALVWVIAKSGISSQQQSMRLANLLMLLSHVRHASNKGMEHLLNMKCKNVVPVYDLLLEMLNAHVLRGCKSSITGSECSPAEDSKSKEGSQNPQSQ
Summary of the method: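 ER-beta-UAS-bla HEK293T (GripTite) cells carrying a UAS-driven beta-lactamase reporter, in medium with 2% charcoal-stripped FBS, were exposed to compounds for 16 hr at 37C; LiveBLAzer B/G FRET substrate was then added and fluorescence read after 2 hours at room temperature.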

[3] = qHTS assay to identify small molecule agonists of the androgen receptor (AR) signaling pathway in the presence of an antagonist - cell viability counter screen (AID 1259379; active = well fitted curve in the direction sought with a large enough effect in the repeat runs; an effect the other way counts as inactive or inconclusive;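 note: MDA-kb2 human breast cancer cells carrying an MMTV luciferase reporter; series mostly up to about 92 µM; nearly all actives have a fitted effect of over 25% in size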)
Summary of the method: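 Nilutamide-containing (3.0uM final) MDA-kb2 cultures, 3,000 cells/well, were treated with compounds across 15 concentrations. After 16 hr at 37C with no CO2, cell viability was determined by CellTiter-Fluor fluorescence in the luciferase assay wells.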

[4] = qHTS assay to identify small molecule agonists of the estrogen receptor beta (ER-beta) signaling pathway - cell viability counter screen (AID 1259380; active = well fitted curve in the direction sought with a large enough effect in the repeat runs; an effect the other way counts as inactive or inconclusive; note: nearly all actives have a fitted effect of over 30% in size)
Summary of the method: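 Steps: plate ER-beta-UAS-bla HEK293T cells, rest 6 hr; add compounds in DMSO; incubate 16 hr at 37C, 5% CO2; add FRET substrate 2 hr; add CellTiter-Glo, wait 30 min at room temperature; read luminescence.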

[5] = qHTS assay to identify small molecule antagonists of the estrogen receptor beta (ER-beta) signaling pathway - cell viability counter screen (AID 1259382; active = well fitted curve in the direction sought with a large enough effect in the repeat runs; an effect the other way counts as inactive or inconclusive; note: series mostly up to about 92 µM; nearly all actives have a fitted effect of over 55% in size)
Summary of the method: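 Viability is scored by CellTiter-Glo luminescence (30 min, room temperature) in ER-beta-UAS-bla HEK293T wells already read for reporter fluorescence. Compound exposure lasts 16 hr at 37C alongside 1nM 17-beta-estradiol in charcoal-stripped serum medium.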

[6] = target: Estrogen receptor (Homo sapiens) (UniProt P03372); experiment: qHTS assay to identify small molecule agonists of the estrogen receptor alpha (ER-alpha) signaling pathway in the presence of an antagonist (AID 1259383); note: top concentration of the series differs between compounds; nearly all actives have a fitted effect of over 15% in size
Sequence of Estrogen receptor (Homo sapiens) (P03372 whole entry, looked up): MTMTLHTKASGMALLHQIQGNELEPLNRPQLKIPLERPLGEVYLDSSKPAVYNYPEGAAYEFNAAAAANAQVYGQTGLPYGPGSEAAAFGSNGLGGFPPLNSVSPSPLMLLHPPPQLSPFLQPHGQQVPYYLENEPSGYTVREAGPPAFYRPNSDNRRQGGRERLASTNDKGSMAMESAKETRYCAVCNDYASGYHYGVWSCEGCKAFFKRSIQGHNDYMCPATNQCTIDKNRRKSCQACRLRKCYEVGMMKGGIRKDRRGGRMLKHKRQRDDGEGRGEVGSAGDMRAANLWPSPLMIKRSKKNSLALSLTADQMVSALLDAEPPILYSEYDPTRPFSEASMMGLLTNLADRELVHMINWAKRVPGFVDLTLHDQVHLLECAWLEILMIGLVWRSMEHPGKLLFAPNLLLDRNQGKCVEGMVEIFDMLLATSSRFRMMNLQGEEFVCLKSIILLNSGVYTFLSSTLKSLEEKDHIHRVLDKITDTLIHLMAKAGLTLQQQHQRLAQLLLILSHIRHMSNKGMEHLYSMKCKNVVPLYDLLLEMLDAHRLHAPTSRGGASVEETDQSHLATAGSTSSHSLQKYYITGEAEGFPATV
Summary of the method: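 Readout was ERE-driven luciferase luminescence in VM7Luc4E2 cells, which express full-length ER-alpha endogenously. Compounds were tested at 15 concentrations for 22hr alongside 10.0nM ICI-182,780 (final concentration).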

[7] = qHTS assay to identify small molecule agonists or antagonists of the thyroid stimulating hormone receptor (TSHR) signaling pathway - wild type cell line counter screen (AID 1259384)
Summary of the method: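 Wild-type Hek293 cells, 800/well, 18 h at 37C, then compound with Ro20-1724 for 30 min RT. cAMP by HTRF (cAMP-d2/anti-cAMP cryptate), 1 h RT, fluorescence read. 15 concentrations, triplicates.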

[8] = target: Thyrotropin receptor (Homo sapiens) (UniProt P16473); experiment: qHTS assay to identify small molecule antagonists of the thyroid stimulating hormone receptor (TSHR) signaling pathway (AID 1259385); note: nearly all actives have a fitted effect of over 20% in size
Sequence of Thyrotropin receptor (Homo sapiens) (P16473 whole entry, looked up): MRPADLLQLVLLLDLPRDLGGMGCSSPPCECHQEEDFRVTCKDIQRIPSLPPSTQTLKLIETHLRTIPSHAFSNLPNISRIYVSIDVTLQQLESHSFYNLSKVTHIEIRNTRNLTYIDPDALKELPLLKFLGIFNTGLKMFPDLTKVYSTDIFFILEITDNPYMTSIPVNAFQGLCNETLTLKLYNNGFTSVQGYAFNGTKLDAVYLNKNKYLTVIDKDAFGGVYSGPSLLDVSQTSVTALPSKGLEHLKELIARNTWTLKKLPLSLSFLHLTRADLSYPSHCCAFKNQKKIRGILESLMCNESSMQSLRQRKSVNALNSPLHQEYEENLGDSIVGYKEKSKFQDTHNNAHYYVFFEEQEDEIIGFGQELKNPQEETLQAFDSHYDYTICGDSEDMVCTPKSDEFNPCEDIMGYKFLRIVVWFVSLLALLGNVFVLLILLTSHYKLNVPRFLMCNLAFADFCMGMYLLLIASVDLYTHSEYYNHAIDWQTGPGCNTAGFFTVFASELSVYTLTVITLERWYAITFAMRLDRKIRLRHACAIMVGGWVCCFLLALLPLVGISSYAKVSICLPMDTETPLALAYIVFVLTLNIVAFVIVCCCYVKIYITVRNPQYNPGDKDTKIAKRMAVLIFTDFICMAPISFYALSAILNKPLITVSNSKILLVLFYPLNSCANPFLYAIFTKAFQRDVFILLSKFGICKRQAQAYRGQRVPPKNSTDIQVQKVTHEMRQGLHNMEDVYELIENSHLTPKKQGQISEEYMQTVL
Summary of the method: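 TSHR-HEK293 cells (800/well) plated 18 h, then compounds with Ro20-1724 and TSH at 1.5 ng/mL final, 30 min at room temperature. cAMP quantified by HTRF (cAMP-d2/anti-cAMP-cryptate, 1 h); 15 concentrations in triplicate.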

[9] = qHTS assay to identify small molecule agonists of the estrogen receptor alpha (ER-alpha) signaling pathway in the presence of an antagonist - cell viability counter screen (AID 1259386; active = well fitted curve in the direction sought with a large enough effect in the repeat runs; an effect the other way counts as inactive or inconclusive;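 note: cells exposed to compounds for 22 h at 37 °C before the viability read; nearly all actives have a fitted effect of over 30% in size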; note: potency is the fitted concentration of half-maximal effect; for activity change, negative = cytotoxicity: series mostly up to about 92 µM)
Summary of the method: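 In this counter screen, compound effects on VM7Luc4E2 viability were tested in the presence of the antagonist ICI-182,780 at 10.0nM final. Compounds were dosed at 15 concentrations, exposure lasted 22hr, and the CellTiter-Fluor signal was read.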

[10] = target: Progesterone receptor (Homo sapiens) (UniProt P06401); experiment: qHTS assay to identify small molecule agonists of the progesterone receptor (PR) signaling pathway (AID 1346784); note: nearly all actives have a fitted effect of over 30% in size
Sequence of Progesterone receptor (Homo sapiens) (P06401 whole entry, looked up): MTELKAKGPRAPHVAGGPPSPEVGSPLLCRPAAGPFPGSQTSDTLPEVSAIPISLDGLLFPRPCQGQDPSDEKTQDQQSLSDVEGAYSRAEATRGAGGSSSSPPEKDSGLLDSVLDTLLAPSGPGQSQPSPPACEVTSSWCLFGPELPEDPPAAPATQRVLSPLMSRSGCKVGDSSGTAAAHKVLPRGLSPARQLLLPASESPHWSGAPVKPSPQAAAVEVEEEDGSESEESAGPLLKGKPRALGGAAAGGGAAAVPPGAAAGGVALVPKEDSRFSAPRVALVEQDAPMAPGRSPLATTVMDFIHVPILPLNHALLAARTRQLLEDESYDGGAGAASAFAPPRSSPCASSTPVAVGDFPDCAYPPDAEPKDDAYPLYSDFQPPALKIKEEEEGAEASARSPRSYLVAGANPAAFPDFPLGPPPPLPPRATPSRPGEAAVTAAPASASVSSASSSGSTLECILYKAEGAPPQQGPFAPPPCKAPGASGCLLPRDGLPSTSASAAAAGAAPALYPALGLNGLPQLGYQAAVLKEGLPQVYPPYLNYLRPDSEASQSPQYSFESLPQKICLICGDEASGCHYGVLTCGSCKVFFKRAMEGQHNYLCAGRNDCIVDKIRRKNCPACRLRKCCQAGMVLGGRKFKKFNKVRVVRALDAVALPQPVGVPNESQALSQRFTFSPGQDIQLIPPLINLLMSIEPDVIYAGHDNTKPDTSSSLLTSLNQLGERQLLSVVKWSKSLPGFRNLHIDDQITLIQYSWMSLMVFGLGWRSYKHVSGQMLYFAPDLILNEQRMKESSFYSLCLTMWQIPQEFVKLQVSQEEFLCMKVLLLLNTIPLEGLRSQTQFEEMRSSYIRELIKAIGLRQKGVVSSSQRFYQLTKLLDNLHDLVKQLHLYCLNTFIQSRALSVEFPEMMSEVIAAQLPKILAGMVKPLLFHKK
Summary of the method: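 PR-UAS-bla HEK 293T cells carrying a UAS-driven beta-lactamase reporter were seeded in medium with 2% charcoal-stripped FBS, preincubated 6 hr at 37C, then exposed to compounds in DMSO for 16 hr; agonism was read by LiveBLAzer B/G FRET fluorescence.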

[11] = qHTS assay to identify small molecule antagonists of the progesterone receptor (PR) signaling pathway - cell viability counter screen (AID 1346798; active = well fitted curve in the direction sought with a large enough effect in the repeat runs; an effect the other way counts as inactive or inconclusive; note: series mostly up to about 92 µM; nearly all actives have a fitted effect of over 50% in size)
Summary of the method: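 PR-UAS-bla HEK293T cells in medium with 2% charcoal-stripped FBS were treated with compounds plus R5020 for 16 hr at 37C. Cell viability was then read by CellTiter-Glo luminescence after 30 min at room temperature in the same wells.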

[12] = qHTS assay to identify small molecule agonists of the progesterone receptor (PR) signaling pathway - cell viability counter screen (AID 1346799); note: nearly all actives have a fitted effect of over 45% in size
Summary of the method: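 PR-UAS-bla HEK293T cells, 3,000 per well in medium with 2% charcoal-stripped FBS, were preincubated 6 hr at 37C, then exposed to compounds for 16 hr; viability was read as CellTiter-Glo luminescence after 30 min at room temperature.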

[13] = qHTS assay to identify small molecule antagonists of the TGF-beta/Smad signaling pathway - cell viability counter screen (AID 1346824; active = well fitted curve in the direction sought with a large enough effect in the repeat runs; an effect the other way counts as inactive or inconclusive; note: nearly all actives have a fitted effect of over 50% in size)
Summary of the method: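 SBE-bla HEK 293T cells, incubated overnight, then compound plus 0.25 ng/mL TGF-beta1 (stock added) for 5 hr at 37 C. Viability was read in the same wells by CellTiter-Glo luminescence after 30 min at room temperature.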

[14] = qHTS assay to identify small molecule agonists of the TGF-beta/Smad signaling pathway - cell viability counter screen (AID 1346829; active = well fitted curve in the direction sought with a large enough effect in the repeat runs; an effect the other way counts as inactive or inconclusive; note: top concentration of the series differs between compounds; nearly all actives have a fitted effect of over 45% in size)
Summary of the method: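 HEK 293T SBE-bla line, 5 hr compound exposure at 37 C, multiplexed CellTiter-Glo viability read by luminescence.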

[15] = target: Progesterone receptor (Homo sapiens) (UniProt P06401); experiment: qHTS assay to identify small molecule antagonists of the progesterone receptor (PR) signaling pathway (AID 1346795; active = well fitted inhibition curve with a large enough effect in the signal ratio in the repeat runs, not every such curve was filed as active; the % refers to the signal ratio)
Summary of the method: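 PR-UAS-bla HEK293T cells carrying a UAS-driven beta-lactamase reporter were plated in medium with 2% charcoal-stripped FBS and rested 6 hr at 37C. Compounds were added with 1 nM R5020 (final) for 16 hr, then FRET substrate loaded 2 hr at room temperature.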

[16] = target: Thyrotropin-releasing hormone receptor (Homo sapiens) (UniProt P34981); experiment: qHTS assay to identify small molecule antagonists of the thyrotropin-releasing hormone receptor (TRHR) signaling pathway (AID 1346877; active = well fitted inhibition curve with a large enough effect in the repeat runs, not every such curve was filed as active; note: series mostly up to about 51 µM)
Sequence of Thyrotropin-releasing hormone receptor (Homo sapiens) (P34981 whole entry, looked up): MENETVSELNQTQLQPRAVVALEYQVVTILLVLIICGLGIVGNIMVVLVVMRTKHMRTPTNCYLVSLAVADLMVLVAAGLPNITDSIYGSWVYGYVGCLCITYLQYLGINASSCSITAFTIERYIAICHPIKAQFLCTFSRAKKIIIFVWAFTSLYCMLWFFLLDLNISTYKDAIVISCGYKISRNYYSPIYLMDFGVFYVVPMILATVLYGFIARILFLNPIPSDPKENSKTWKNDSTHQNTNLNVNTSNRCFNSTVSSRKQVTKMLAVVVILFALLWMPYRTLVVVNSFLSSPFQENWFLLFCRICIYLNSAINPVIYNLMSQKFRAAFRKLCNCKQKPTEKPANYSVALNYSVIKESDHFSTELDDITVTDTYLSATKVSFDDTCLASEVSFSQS
Summary of the method: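 Kinetic fluorescence (3 min, 1 s resolution) following stimulation with TRH at 1 nM final; HEK293 cells bearing human TRHR; 5 min compound preincubation at RT; concentration-response over 15 points, triplicates.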

[17] = target: Thyrotropin-releasing hormone receptor (Homo sapiens) (UniProt P34981); experiment: qHTS assay to identify small molecule agonists of the thyrotropin-releasing hormone receptor (TRHR) signaling pathway (AID 1346891); note: series mostly up to about 58 µM
Summary of the method: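 TRHR-expressing HEK293 cells were plated 18 h at 37 °C/5% CO2, loaded with calcium dye 2 h at 37 °C, then given compound in DMSO; fluorescence was read kinetically for 3 min at 1 s intervals.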

[18] = target: Estrogen receptor beta (Homo sapiens) (UniProt Q92731); experiment: qHTS assay to identify small molecule antagonists of the estrogen receptor beta (ER-beta) signaling pathway (AID 1259378; active = well fitted inhibition curve with a large enough effect in the signal ratio in the repeat runs, not every such curve was filed as active; the % refers to the signal ratio)
Summary of the method: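 ER-beta-UAS-bla HEK293T cells in 2% charcoal-stripped FBS medium treated with compound plus 1nM final 17-beta-estradiol for 16 hr at 37C. Beta-lactamase reporter read by FRET substrate fluorescence after 2 hours at room temperature.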

[19] = qHTS assay to identify small molecule agonists of the TGF-beta/Smad signaling pathway (AID 1346859; active = well fitted activation curve with a large enough effect in the signal ratio in the repeat runs, not every such curve was filed as active; the % refers to the signal ratio; note: series mostly up to about 77 µM)
Summary of the method: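 HEK 293T cells stably carrying a beta-lactamase reporter driven by the Smad binding element were seeded overnight, exposed to DMSO-dissolved compounds for 5 hr at 37 C, 5% CO2, then loaded with FRET substrate for 2 hr at room temperature.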

[20] = target: Androgen receptor (Homo sapiens) (UniProt P10275); experiment: qHTS assay to identify small molecule agonists of the androgen receptor (AR) signaling pathway in the presence of an antagonist (AID 1259381); note: nearly all actives have a fitted effect of over 15% in size
Sequence of Androgen receptor (Homo sapiens) (P10275 whole entry, looked up): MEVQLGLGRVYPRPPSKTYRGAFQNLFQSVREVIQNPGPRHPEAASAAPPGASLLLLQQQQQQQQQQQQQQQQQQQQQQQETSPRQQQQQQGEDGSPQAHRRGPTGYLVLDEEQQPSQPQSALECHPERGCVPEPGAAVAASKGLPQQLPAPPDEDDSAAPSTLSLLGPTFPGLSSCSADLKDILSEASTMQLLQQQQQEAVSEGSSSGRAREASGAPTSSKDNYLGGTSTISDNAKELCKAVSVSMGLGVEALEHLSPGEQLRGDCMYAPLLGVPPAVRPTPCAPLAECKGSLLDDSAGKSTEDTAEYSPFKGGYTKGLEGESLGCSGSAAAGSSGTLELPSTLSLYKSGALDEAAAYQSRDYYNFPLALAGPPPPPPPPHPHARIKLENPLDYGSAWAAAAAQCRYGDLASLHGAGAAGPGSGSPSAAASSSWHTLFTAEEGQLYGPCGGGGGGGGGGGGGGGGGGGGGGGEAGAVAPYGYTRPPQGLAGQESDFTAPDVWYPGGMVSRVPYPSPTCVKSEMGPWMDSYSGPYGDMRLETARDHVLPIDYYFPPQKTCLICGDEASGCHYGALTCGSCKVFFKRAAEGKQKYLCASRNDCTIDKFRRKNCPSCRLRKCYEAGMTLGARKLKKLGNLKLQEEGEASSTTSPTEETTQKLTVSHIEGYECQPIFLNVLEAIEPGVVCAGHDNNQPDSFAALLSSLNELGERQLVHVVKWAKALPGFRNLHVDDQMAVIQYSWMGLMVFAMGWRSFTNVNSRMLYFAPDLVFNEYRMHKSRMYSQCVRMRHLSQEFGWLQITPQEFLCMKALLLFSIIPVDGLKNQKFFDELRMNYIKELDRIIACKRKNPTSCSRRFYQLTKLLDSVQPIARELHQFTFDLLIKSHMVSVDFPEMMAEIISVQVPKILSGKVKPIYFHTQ
Summary of the method: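 Reporter-gene luminescence from MDA-kb2 cells exposed 16hr at 37C (0% CO2) to 15-point compound titrations with 3.0uM final nilutamide as AR antagonist.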
% is set by controls: 0 for no effect and ±100 for the full control effect.

CCCCCCCCCCO[C@@H]1O[C@H](CO)[C@@H](O)[C@H](O)[C@H]1O
active: Potency [1] 61.1 µM
inactive: Potency [2] | Potency [3] | Potency [4] | Potency [5] | Potency [6] | Potency [7] | Potency [8] | Potency [9] | Potency [10] | Potency [11] | Potency [12] | Potency [13] | outcome [14]

O=C1[C@H]2CCCC[C@H]2C(=O)N1CCCCN1CCN(c2nsc3ccccc23)CC1
active: Potency [1] 23.7 µM | Potency [9] 29.8 µM
inactive: Potency [2] | Potency [5] | Potency [6] | Potency [7] | Potency [8] | Potency [10] | Potency [15] | Potency [11] | Potency [12] | Potency [13] | outcome [14] | outcome [16] | Potency [17]

NC(N)=NCCC[C@H](N)C(=O)O
inactive: activity change, negative = inhibition [1] 18.9% [at 8.39 µM] | activity, negative = inhibition [18] 14.4% [at 8.39 µM] | activity change, negative = cytotoxicity [3] 2.11% [at 8.39 µM] | activity change, negative = cytotoxicity [4] 6.72% [at 8.39 µM] | activity change, negative = cytotoxicity [5] 6.28% [at 8.39 µM] | activation [6] -0.001% [at 8.39 µM] | cAMP activity change [7] -11% [at 8.39 µM, active compounds read high] | activity change, negative = inhibition [8] -0.191% [at 8.39 µM] | activity change, negative = cytotoxicity [9] 0.856% [at 8.39 µM] | activation [10] -0.127% [at 8.39 µM] | activity change, negative = inhibition [15] 7.3% [at 8.39 µM] | activity change, negative = cytotoxicity [11] -0.687% [at 8.39 µM] | activity change, negative = cytotoxicity [12] -1.33% [at 8.39 µM] | viability change, negative = cytotoxic [13] 7.48% [at 6.97 µM] | activity change, negative = cytotoxicity [14] 6.19% [at 6.97 µM] | activity, negative = inhibition [16] -3.14% [at 4.65 µM] | activation [17] 0.134% [at 5.23 µM]

Cn1c(=O)cc(Oc2ccc(F)cc2F)c2cnc(NCC(C)(C)O)nc21
active: Potency [1] 27.3 µM
inactive: Potency [2] | Potency [3] | Potency [4] | Potency [5] | Potency [6] | Potency [10] | Potency [13] | outcome [14] | Potency [19]

CC(C)CC(=O)C1C(=O)c2ccccc2C1=O
inactive: Potency [2] | Potency [3] | Potency [20] | Potency [5] | Potency [6] | Potency [7] | Potency [10] | Potency [15] | outcome [14] | Potency [19] | outcome [16] | Potency [17]
active: Potency [1] 61.1 µM

O=[N+]([O-])c1ccc2[nH]ncc2c1
inactive: Potency [1] | Potency [18] | Potency [3] | Potency [4] | Potency [5] | Potency [6] | Potency [7] | Potency [8] | Potency [9] | Potency [10] | Potency [11] | Potency [12] | Potency [13] | outcome [14] | Potency [19] | outcome [16] | Potency [17]

C=C(C)C(=O)OCC
inactive: Potency [1] | Potency [18] | Potency [3] | Potency [4] | Potency [5] | Potency [6] | Potency [7] | Potency [8] | Potency [11] | Potency [12] | Potency [13] | outcome [14] | outcome [16] | Potency [17]
